# Screening results deposited in PubChem by Broad Institute.
# Hits are enriched below; roughly 3.9% of the tested compounds scored in any of these assays.
# NSD2 inh: NSD2 histone methyltransferase inhibitors, primary screen, biochemical, AlphaScreen, single concentration, set 2; Histone-lysine N-methyltransferase NSD2 (Homo sapiens), O96028; NSD2 peptide methylation, 120 min; inhibition, % at 12.5 µM; 310,000 compounds, 0.54% hits; in the data active means inhibition above about 50%
# CASP6 VEID inh: human caspase-6 inhibitors, primary screen, biochemical, VEID-R110 fluorescence, single point, set 2; inhibition, % at 12.5 µM; P55212; AID 686996, 2013; purified caspase-6, Z-VEID-R110 cleavage fluorescence; 350,000 compounds, 0.53% hits;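 active means mean inhibition across replicates at least about 35%, with every replicate also reaching that limit, limit read from the data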
# Glyco luc inh: increase of ERlucT glycosylation luciferase signal, primary screen, N-linked glycosylation inhibitor project, D54 ERlucT cells, luminescence, set 2; AID 588692, 2011; 360,000 compounds, 0.23% hits; D54 ERlucT glycosylation luciferase reporter, 24 h; percent of 100 nM tunicamycin response; reporter increase, % at 12.5 µM;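 active means mean luciferase reporter signal, scaled so untreated is 0 and the glycosylation-blocking control 100, at or above a set limit in every replicate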;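 further: luciferase carries N-glycosylation sites so blocking glycosylation raises the light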
# CDK5 p35 inh: inhibitors of human CDK5/p35 kinase, primary screen, biochemical, single concentration; Cyclin-dependent kinase 5 (Homo sapiens) + Cyclin-dependent kinase 5 activator 1 (Homo …; Recombinant CDK5/p35, ADP-Glo luminescence, 60 min; inhibition, % at 10 µM; 330,000 compounds, 0.01% hits;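 active means highest replicate inhibition of at least 50% and at least 75% of replicates reaching 50%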
# Target sequence (Q00535 whole entry, looked up): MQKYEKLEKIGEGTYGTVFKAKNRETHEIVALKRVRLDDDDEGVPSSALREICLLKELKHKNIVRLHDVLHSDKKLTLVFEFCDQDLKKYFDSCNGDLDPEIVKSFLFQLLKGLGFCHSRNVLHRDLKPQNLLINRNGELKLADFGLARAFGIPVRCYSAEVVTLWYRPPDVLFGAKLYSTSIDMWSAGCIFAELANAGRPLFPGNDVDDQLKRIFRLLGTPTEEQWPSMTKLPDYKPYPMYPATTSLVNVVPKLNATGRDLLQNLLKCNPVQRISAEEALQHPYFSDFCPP
# Target sequence (Q15078 whole entry, looked up): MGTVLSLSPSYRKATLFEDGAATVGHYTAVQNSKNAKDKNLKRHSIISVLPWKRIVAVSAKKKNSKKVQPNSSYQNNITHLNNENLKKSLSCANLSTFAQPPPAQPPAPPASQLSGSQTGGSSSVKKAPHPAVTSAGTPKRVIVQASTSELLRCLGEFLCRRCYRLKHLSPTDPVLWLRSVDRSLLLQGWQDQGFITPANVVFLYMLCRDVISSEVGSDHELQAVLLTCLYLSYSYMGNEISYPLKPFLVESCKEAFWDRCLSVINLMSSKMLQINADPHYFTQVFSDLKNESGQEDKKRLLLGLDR
# Mot1-301 SUMO: yeast Mot1-301 growth rescue at high temperature, primary screen, SUMOylation pathway inhibitor project, S. cerevisiae, ATP luminescence, 38.5C | S. cerevisiae Mot1-301 growth rescue; percent above DMSO median, 100 means doubled | growth rescue, % at 18.8 µM | 320,000 compounds, 1% hits;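 active means every valid replicate shows activation above 250% relative to neutral control wells; inactive means the rest, any valid replicate at or below 250%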
# ALR inh: inhibitors of human ALR sulfhydryl oxidase, primary screen, biochemical, H2O2 detection, HRP-luminol luminescence, single point. FAD-linked sulfhydryl oxidase ALR (Homo sapiens), P55789. purified ALR, DTT oxidation. inhibition, % (no concentration beside the values). 290,000 compounds, 3.8% hits;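 active means mean replicate inhibition above about 79%, with every replicate also reaching it, limit read from the data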
# Alpha artifact: AlphaScreen signal interference with preloaded methylated product, dose response, artefact control for NSD2 inhibitor project, biochemical, cherry-picked samples; shares compounds with NSD2 inh; AlphaScreen artifact counterscreen, preloaded methylated H4 peptide; AC35, µM (highest dose often 10 µM); 1,500 compounds, 9.4% hits; call rule not given here
# A number is an active result; . = inactive; / = no result shown.
SMILES,NSD2 inh,CASP6 VEID inh,Glyco luc inh,CDK5 p35 inh,Mot1-301 SUMO,ALR inh,Alpha artifact
COc1ccc(C(C(=O)NC(C)(C)C)N(C(=O)CCC(=O)Nc2cc(C)on2)c2ccccc2F)cc1 (configuration not stated),77,.,.,.,.,/,.
CN(C)Cc1cc(O)c(CN(C)C)cc1O,86,.,.,.,.,/,.
CCCC(=O)Nc1ccc2c(c1)C(=O)N(C)[C@H]1CC[C@@H](CC(=O)Nc3cn(C)nc3C)O[C@H]1CO2,/,.,/,/,/,/,/
Cc1ccc(-c2nnc(SCC(N)=O)nc2-c2ccc(C)cc2)cc1,.,.,.,.,.,.,/
CCc1ccc(N2C(=O)C3C(C2=O)N2CCCN2C3c2ccccc2)cc1 (configuration not stated),63.7,.,.,.,.,.,.
CC1CN(C(=O)COC(=O)/C=C/c2ccccc2)CC(C)O1 (configuration not stated),61,.,.,/,/,/,.
O=C(CN1CCN(S(=O)(=O)c2ccc(Br)cc2)CC1)c1ccc(O)c(O)c1,79.7,54.8,.,.,.,96.3,.
CN1[C@@H]2c3ccc(-c4ccccc4)c(=O)n3C[C@H]1[C@H](CO)[C@H]2C(=O)NCC1CCCCC1,/,.,/,/,/,/,/
CCOc1ccc(N)cc1OC,56.0,.,.,.,.,.,.
CC(C)CC#Cc1cnc2c(c1)C(=O)N([C@H](C)CO)C[C@@H](C)[C@H](CN(C)Cc1ccccc1C(=O)O)O2,/,.,/,/,/,/,/
Cc1ccc2oc(=O)c(/C=C(\O)c3cccs3)nc2c1,.,.,.,.,.,.,/
O=C(c1cc2ccccc2o1)N1CCCCCC1,.,/,.,.,.,.,/
Cc1ccccc1CS(=O)(=O)CC(O)CN1CCCC1=O (configuration not stated),129,.,.,.,.,.,.
Oc1cccc(NC(=S)N=Nc2c(O)[nH]c3ccc(Br)cc23)c1,67,.,.,.,.,99,.
Cc1nc2cc(C(=O)NCc3cccnc3)ccc2n1-c1ccc(F)cc1F,50.4,.,.,.,.,.,.
CN1[C@@H]2c3ccc(C4=CCCC4)c(=O)n3C[C@H]1[C@H](CO)[C@H]2C(=O)NC1Cc2ccccc2C1,/,.,/,/,/,/,/
COc1ccc2c(c1)Cc1sc(NC(=O)c3cccs3)nc1-2,78,/,.,.,.,.,.
CCCC(=O)Nc1ccc2c(c1)C(=O)N(C)[C@H]1CC[C@@H](CC(=O)NCCc3ccccc3)O[C@H]1CO2,/,.,/,/,/,/,/
Cc1ccc(-n2nc3c(=O)n(CC(=O)NCc4ccccc4)nc(C)c3c2C)cc1,79.7,.,.,.,.,.,.
OCCCc1nc2ccccc2n1CCc1ccccc1,.,.,.,.,.,.,/
O=C(O)c1ccc(NC(=S)NC(=O)C(c2ccccc2)c2ccccc2)cc1,.,.,.,.,.,.,/
COc1ccc(S(=O)(=O)N(C)CC(=O)NCCN2CCOCC2)cc1Cl,86.5,.,.,.,.,.,.
COc1cccc(N2CCN(CC(=O)Nc3nnc(-c4ccccc4)s3)CC2)c1,/,/,.,.,.,.,/
CCNC(=O)Nc1ccc2c(c1)C(=O)N(C)[C@@H]1CC[C@@H](CC(=O)N[C@H](C)c3ccccc3)O[C@H]1CO2,/,.,/,/,/,/,/
C/C(CC(=O)Nc1ccccn1)=N\NC(=O)C(=O)Nc1cccc(Cl)c1C,60,/,.,.,.,.,.
SMILES,NSD2 inh,CASP6 VEID inh,Glyco luc inh,CDK5 p35 inh,Mot1-301 SUMO,ALR inh,Alpha artifact
CCN(CC)c1ccc(-n2c(C)c(C(C)=O)c(C(C)=O)c2C)cc1,.,/,.,.,.,/,/
CC(=O)C1=C(O)C(=O)N(Cc2cccnc2)C1c1ccccc1 (configuration not stated),131,/,.,.,.,.,.
CCN(CC(=O)Nc1c(F)cccc1F)C(=O)c1ccc2ccccc2n1,.,.,.,.,.,.,/
CC(C)NCC#CCOc1ccc(Cl)cc1,53,.,.,.,.,.,.
Cc1ccc(C2=NC(=O)/C(=C/c3cc(O)c(O)c(Br)c3)S2)cc1,119.6,78.9,.,.,/,/,8.21µM
CN(C)S(=O)(=O)c1ccc(NC(=O)CCNC(=O)c2ccco2)cc1,59,.,.,.,.,.,.
Cc1nc(N)sc1-c1nnc(SCC(=O)Nc2ccccc2C(F)(F)F)n1C,125,/,.,.,.,.,.
COc1ccccc1C(=O)NCCC(=O)N1CCCCC1,.,.,.,.,.,.,/
Nc1ccc2c(c1)OCCOCCOCCOCCOCCO2,64.4,.,.,.,.,98.5,.
COc1ccc(CN(C)C[C@@H]2Oc3ccc(N(C)C)cc3CC(=O)N([C@H](C)CO)C[C@H]2C)cc1,/,.,/,/,/,/,/
CCCS(=O)(=O)N1CCCC(C(=O)NCCN(Cc2ccccc2)C(C)C)C1 (configuration not stated),.,/,.,.,.,/,/
CCCNC(=O)[C@@H]1[C@@H](CO)[C@@H]2Cn3c(ccc(-c4cccc(F)c4)c3=O)[C@H]1N2CCC,/,.,/,/,/,/,/
COc1ccc(NC(=S)Nc2cccc3cnccc23)cc1,55,/,.,/,.,.,.
Cc1ccc(S(=O)(=O)N2CCCCC2CCNC(=O)C(=O)Nc2ccccc2F)cc1 (configuration not stated),95,.,.,.,.,.,.
COc1ccccc1N=Cc1c(C)[nH]n(-c2ccc(C)cc2C)c1=O,.,.,.,.,.,.,/
COc1ccc(C(=O)Nc2ccccc2NC(=O)c2ccc(OC)c(OC)c2)cc1OC,.,/,/,/,/,/,/
Cc1cccc(C(=O)NNC(=O)c2cc3cc4ccccc4nc3s2)c1,.,/,.,.,.,.,/
O=S(=O)(O)c1cccc2c(N=Nc3ccc(O)c4ncccc34)cccc12,66.2,.,.,.,.,.,.
CNC(=S)NNC(=O)c1ccc(=O)n(Cc2cccc(C(F)(F)F)c2)c1,.,.,.,.,.,.,/
CCCCOc1ccc(-c2ncc(N)cn2)cc1,60,.,.,.,.,.,.
Cn1nc(C(C)(C)C)c([N+](=O)[O-])c1C(=O)N1CCOCC1,.,.,.,.,.,.,/
CC(/C=C\c1cccnc1)=C/C(=O)O,.,/,.,.,.,.,/
CC(=O)c1c(C)[nH]c(C(=O)CSc2nnc(-c3ccco3)n2Cc2ccccc2)c1C,58,/,.,.,.,.,.
Cc1ccc(S(=O)(=O)N(C)C[C@H]2OCCCC[C@H](C)Oc3ccc(NC(=O)c4ccccc4)cc3C(=O)N([C@H](C)CO)C[C@@H]2C)cc1,/,.,/,/,/,/,/
Cc1ncc(CO)c2c1Oc1nc(-c3ccccc3)nc(SCC(=O)N3CCOCC3)c1C2,79,.,.,.,.,.,.
